Results from PubChem BioAssay (Tox21).
Inconclusive results are not listed. A call without a number means that no potency is given here. The source made the active and inactive calls. Calls follow the shape of the dose curve; as a rule, active = well fitted activation curve with a large enough effect in the repeat runs; inconclusive = weak or mixed curves; inactive = flat fitted curve, though single readings scatter.

Test: A CellTox Green Cytotoxicity Assay to monitor cytotoxicity in HepG2 cells - 32 hour (AID 1224883); also: nearly all actives have a fitted effect of over 50% in size
Settings: CellTox Green fluorescence; series mostly up to 76.8 µM
Excerpt: National Center for Advancing Translational Sciences [NCATS]
NIH Chemical Genomics Center [NCGC]
U.S. Environmental Protection Agency [EPA]
National Institutes of Environmental Health Sciences [NIEHS]
National Toxicology Program [NTP]
Cell-based models are critical for drug discovery. Determining the natural cytotoxic effects resulting from test compounds is an essential research activity. A CellTox Green Cytotoxicity Assay to monitor cytotoxicity in real time of continues cell culture during 40 hours of the compound treatment was used to screen Tox21 10K library compounds in HepG2 cells. CellTox Green Cytotoxicity Assay is a nonlytic, homogeneous, biofluorescent method to measure cytotoxicity in cell culture after experimental manipulation. The assay system uses a proprietary asymmetric cyanine dye that is excluded from viable cells but preferentially stains the dead cell's DNA. […] Viable cells produce no appreciable increases in fluorescence. Therefore, the fluorescence signal produced by the binding interaction with dead cell DNA is proportional to cytotoxicity.
The mixture of HepG2 cell suspension and reagents were dispensed at 600cells/6 ul/well in 1536-well tissue culture treated black solid bottom plates using a Multidrop dispenser. After the assay plates were incubated at a 37 C/5% CO2 incubator for 5 hours, 23 nL of compounds dissolved in DMSO, positive and negative controls was transferred to the assay plate by a pintool work station. The plates were incubated at 37 C for 40 hours. The fluorescence intensity were measured at 0h, 8h, 16h, 24h, 32h and 40h time points using ViewLux plate reader during compound treatment.

Compound	Potency
Nc1ccccn1	inactive
NO	inactive
CN(C)[C@@H]1C(=O)C(C(=O)NCN2CCCC2)=C(O)[C@@]2(O)C(=O)C3=C(O)c4c(O)cccc4[C@@](C)(O)C3C[C@@H]12 (stereo not given in full)	inactive
[K+]	inactive
CC[C@H]1OC(=O)[C@H](C)[C@@H](O[C@H]2C[C@@](C)(OC)[C@@H](O)[C@H](C)O2)[C@H](C)[C@@H](O[C@@H]2O[C@H](C)C[C@H](N(C)C)[C@H]2O)[C@](C)(OC)C[C@@H](C)C(=O)[C@H](C)[C@@H](O)[C@]1(C)O	inactive
O=C(O)CC(C(=O)O)S(=O)(=O)O (stereo not given)	inactive
c1ccc2sc(SN3CCOCC3)nc2c1	inactive
CC(=O)C1CCCCC1=O (stereo not given)	inactive
CC(CO)(CO)[N+](=O)[O-]	inactive
Cc1coc2ccccc2c1=O	inactive
Cc1ccc(-c2ccccc2C#N)cc1	inactive
CNCCO	inactive
NS(=O)(=O)Cc1noc2ccccc12	inactive
CN1CCC(=C2c3ccccc3CCc3cccnc32)CC1	inactive
CCN1C=CN(C)C1C (stereo not given)	inactive
CNCC(O)c1ccc(O)c(O)c1 (stereo not given)	inactive
CN1[C@@H]2CC[C@H]1CC(OC(=O)C(O)c1ccccc1)C2 (stereo not given in full)	inactive
CC1(C)OC[C@@H](COC(=O)CCc2ccc(OC[C@@H](O)CNCCNC(=O)N3CCOCC3)cc2)O1	inactive
CCN1CCOCC1	inactive
COc1ccccc1OCC1CNC(=O)O1 (stereo not given)	inactive

Compound	Potency
CO[C@@]1(NC(=O)C(C(=O)O)c2ccc(O)cc2)C(=O)N2C(C(=O)O)=C(CSc3nnnn3C)CO[C@@H]21 (stereo not given in full)	inactive
C[N+]1(C)CCCC(OC(=O)C(O)(c2ccccc2)c2ccccc2)C1 (stereo not given)	inactive
O=S(=O)(O)c1cc(O)c(O)c(S(=O)(=O)O)c1	inactive
O=C1CCCCCCCCCCCCCCO1	inactive
Cc1ncc([C@@H](CCCCCCc2ccc3c(n2)NCCC3)CC(=O)O)cn1	inactive
Cc1ccnc(NS(=O)(=O)c2ccc(N)cc2)n1	inactive
COCCOCC(OC)OC	inactive
CC1=C(C/C=C(\C)CCC[C@H](C)CCC[C@H](C)CCCC(C)C)C(=O)c2ccccc2C1=O	inactive
C1CCC2=NCCCN2CC1	inactive
O=Cc1cccc(Br)c1	inactive
Cc1nc(C2CCCCC2)c(-c2ccc(S(N)(=O)=O)c(F)c2)o1	inactive
NC(=O)Cc1cccc2ccccc12	inactive
C[C@@H]1CCC[C@H](C)N1	inactive
C=CC(=O)OCCCl	inactive
[Ca+2]	inactive
CC(C)(N)C#N	inactive
CCO[Si](OCC)(OCC)c1ccccc1	inactive
COc1ccnc(CS(=O)c2nc3cc(OC(F)F)ccc3[nH]2)c1OC (stereo not given)	inactive
COc1cc(C(=O)NCc2ccc(OCCN(C)C)cc2)cc(OC)c1OC	inactive
CCCOC(=O)CC	inactive
